Results filed as inconclusive are left out. Activity calls are given as the source filed them. Rule for the calls: active = hit-call score of the fitted dose curve at least 0.9, where 1 is the maximum; inconclusive = response in the unintended direction; inactive = score below 0.9.

Read-out in the assay: Cytochrome P450 2C9 (Homo sapiens) (UniProt P11712)
In words: CLD_CYP2C9_24hr: CellzDirect (CLD) Gene Expression Assay for xenobiotic metabolism (CYP2C9) at 24 hours (AID 2283688). On the procedure:
CLD_24hr is a cell-based, multiplexed-readout assay that uses hepatocyte, a human liver primary cell, with measurements taken at 24 hours after chemical dosing in a 96-well plate.CLD_CYP2C9_24hr is one of 16 assay component(s) measured or calculated from the CLD_24hr assay. It is designed to make measurements of mRNA induction, a form of inducible reporter, as detected with chemiluminescence signals by Quantitative Nuclease Protection Assay (qNPA) technology.Data from the assay component CLD_CYP2C9_24hr was analyzed at the endpoint, CLD_CYP2C9_24hr, in the positive analysis fitting direction relative to DMSO as the negative control and baseline of activity. Using a type of inducible reporter, gain-of-signal activity can be used to understand changes in the reporter gene as they relate to the gene CYP2C9. Furthermore, this assay endpoint can be referred to as a primary readout. To generalize the intended target to other relatable targets, this assay endpoint is annotated to the cyp intended target family, where subfamily is xenobiotic metabolism.
Human hepatocyte cultures were treated daily for two consecutive days with fresh dosing solutions containing appropriate concentrations of the 320 ToxCast chemicals (chemical identities were blinded to CellzDirect and other ToxCast collaborators), vehicle control (0.2% DMSO), and positive control inducers as summarized in Table 1. Due to the large number of treatment groups and chemicals examined, the ToxCast chemicals were divided into two groups (spanning two independent cultures of hepatocytes from separate donor preparations (Hu778: ToxCast plates 1 and 2; Hu776: ToxCast plates 3 and 4). Each preparation of human hepatocyte cultures was treated with respective vehicle control, medium only control, set of six positive controls/reference chemicals for the five hepatic receptor pathways, and a subset of eight of the ToxCast chemicals (indoxacarb, pyrithiobac-sodium, norflurazon, cyhalofop-butyl, methomyl, thiram, acetochlor, and propiconazole). These replicate data, coupled with internal replicates designed within the blinded ToxCast chemical library, provided additional data to evaluate interindividual differences between hepatocyte preparations and their potential impact on chemical profiles.Cell morphology and integrity were evaluated using phase-contrast microscopy as an indicator of hepatocyte cell health (Tyson & Green, 1987). Cultures for each treatment group (i.e., media, vehicle [0.2% DMSO], positive control inducers [multiple concentrations], and the ToxCast chemicals [multiple concentrations]) were observed and cell morphology was assessed relative to vehicle control cultures at each harvest time point (0, 6, 24, or 48 h). […] Images were evaluated at the conclusion of the study to assess changes in cell integrity and account for the effects of chemical exposure on uncharacteristic changes in concentration-dependent gene expression profiles. The results from these determinations of apparent cytotoxicity were annotated (yes/no) alongside the corresponding qNPA data for reference.At the conclusion of each treatment period, hepatocyte cultures (96-well) were washed with 1 volume of HBSS, lysed by addition of 25 ul ArrayPlate lysis buffer (HTG, Tucson, AZ), and 70 ul/well of Denaturation Oil, denatured by incubation at 95C for 10 min, and frozen at approximately -70C until analysis by nuclease protection assay (qNPA) (Roberts et al., 2007). For qNPA analysis, cell lysates were thawed at 50C for approximately 30 min, qNPA probes were added, and samples were incubated at 95C for 10 min to begin the detection process by denaturing the target RNA, dissociating the duplexes and secondary structure hybridization. At the conclusion of the hybridization period, S1 nuclease reagent was added to each sample to digest all nonprotected nucleotides at 50C for 60-90 min. […]
As for `CCCCSP(=O)(SCCCC)SCCCC`, the molecule was called inactive. To `CCC(=NOC/C=C/Cl)C1=C(O)CC(C2CCOCC2)CC1=O` (configuration not stated) belongs “inactive”. For `C=C(C)[C@H]1Cc2c(ccc3c2O[C@@H]2COc4cc(OC)c(OC)cc4[C@@H]2C3=O)O1`, the molecule was classed as inactive. As for `CCOC(=O)COc1cc(-c2nn(C)c(OC(F)F)c2Cl)c(F)cc1Cl`, the entry is “inactive”; as for `CNC(=O)ON=C(SC)C(=O)N(C)C`, “inactive”.

Consider `C[N+]1(C)CCCCC1`, for which the call was inactive. Take `CSc1nc(NC(C)C)nc(NC(C)C)n1`: the molecule was classed as inactive.

In the case of `COc1cc(OC)nc(Sc2cccc(Cl)c2C(=O)O)n1`, the call was inactive. Regarding `CN1COCN(Cc2cnc(Cl)s2)C1=N[N+](=O)[O-]`, the call was inactive. To `C#CCC1=C(C)C(OC(=O)C2C(C=C(C)C)C2(C)C)CC1=O` (configuration not stated) belongs “inactive”. Regarding `CCc1cccc(C)c1N(C(=O)CCl)C(C)COC` (configuration not stated), the result was inactive. Turning to `CCCCN(CC)c1c([N+](=O)[O-])cc(C(F)(F)F)cc1[N+](=O)[O-]`, the result was inactive.

Consider `CC(C)=CC1C(C(=O)OCN2C(=O)C3=C(CCCC3)C2=O)C1(C)C` (configuration not stated), for which the molecule was called inactive.

`CNC(=O)Oc1cccc2c1OC(C)(C)O2`: the molecule was classed as inactive.

Regarding `CCCOc1nn(C(=O)NS(=O)(=O)c2ccccc2C(=O)OC)c(=O)n1C`, the outcome was inactive. As for `CC[C@H](C)[C@H]1O[C@]2(C=C[C@@H]1C)C[C@@H]1C[C@@H](C/C=C(\C)[C@@H](O[C@H]3C[C@H](OC)[C@@H](O[C@H]4C[C@H](OC)[C@@H](NC)[C@H](C)O4)[C@H](C)O3)[C@@H](C)/C=C/C=C3\CO[C@@H]4[C@H](O)C(C)=C[C@@H](C(=O)O1)[C@]34O)O2`, the entry is “inactive”. To `CCOP(=S)(OCC)OC(Cl)C(Cl)(Cl)Cl` (configuration not stated) belongs “inactive”. To `CCOP(=S)(Oc1cnc(C(C)(C)C)nc1)OC(C)C` (configuration not stated) belongs “inactive”; to `CCOP(=O)(OCC)Oc1cc(C)nc(C(C)C)n1`, “inactive”; to `CC(=NC#N)N(C)Cc1ccc(Cl)nc1`, “inactive”.

On to `Cc1ccn2nc(S(=O)(=O)Nc3c(F)cccc3F)nc2n1`, for which the call was inactive. In the case of `CCC(CC)Nc1c([N+](=O)[O-])cc(C)c(C)c1[N+](=O)[O-]`, the molecule was classed as inactive.

On to `CSC1=N[C@@](C)(c2ccccc2)C(=O)N1Nc1ccccc1`, for which the result was inactive.

Take `CCc1cccc(CC)c1N(COC)C(=O)CCl`: the molecule was called inactive. Consider `O=c1ccc(=O)[nH][nH]1`, for which the call was inactive. As for `CCOP(=O)(NC(C)C)Oc1ccc(SC)c(C)c1` (configuration not stated), the entry is “inactive”. As for `C#CC(C)(C)NC(=O)c1cc(Cl)cc(Cl)c1`, the entry is “inactive”; as for `COc1ccc(C(=CC(=O)N2CCOCC2)c2ccc(Cl)cc2)cc1OC`, “inactive”. Take `CCOP(=O)(SC(C)CC)N1CCSC1=O` (configuration not stated): the outcome was inactive. As for `Nc1nc(N)nc(NC2CC2)n1`, the entry is “inactive”. To `CCCSP(=O)(OCC)Oc1ccc(Br)cc1Cl` (configuration not stated) belongs “inactive”; to `CN(C)C(=O)Nc1cccc(C(F)(F)F)c1`, “inactive”; to `CC(COc1ccc(Oc2ccccc2)cc1)Oc1ccccn1` (configuration not stated), “inactive”. To `CCOC(=O)CC(SP(=O)(OC)OC)C(=O)OCC` (configuration not stated) belongs “inactive”; to `Nc1c(Cl)cc([N+](=O)[O-])cc1Cl`, “inactive”.

`CCOP(=S)(OCC)Oc1ccc2c(C)c(Cl)c(=O)oc2c1`: the molecule was called inactive. For `CON=C(C(=O)OC)c1ccccc1CON=C(C)c1cccc(C(F)(F)F)c1`, the result was inactive.

The record behind these values is PubChem BioAssay (EPA / NIEHS).
